A short description of experiment [1]: Nuclear factor erythroid 2-related factor 2/antioxidant responsive element (Nrf2/ARE) small molecule agonists: qHTS cell viability counter screen in human keratinocytes (AID 1919968; active = well fitted curve in the direction sought with a large enough effect in the repeat runs; an effect the other way counts as inactive or inconclusive; also: nearly all actives have a fitted effect of over 55% in size; also: potency is read from the fitted curve at half-maximal effect). In outline: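 KeratinoSens HaCaT cells, 1,500/well, preincubated 5 h, then exposed to compounds in DMSO for 23 h at 37 C/5% CO2. Viability read as CellTiter-Fluor fluorescence after 1 h, in the same wells as the ARE-luciferase read.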
On the technique in general: qHTS replaces the single test concentration by a dilution series.

A short description of experiment [2]: Nuclear factor erythroid 2-related factor 2/antioxidant responsive element (Nrf2/ARE) small molecule agonists: luciferase reporter gene qHTS assay in human keratinocytes (AID 1919969). Also: nearly all actives have a fitted effect of over 35% in size. Also: potency is read from the fitted curve at half-maximal effect.
Experiment [3] deals with KiSS-1 receptor (Homo sapiens) (UniProt Q969F8). In words: Human kisspeptin (KISS1R) small molecule agonists, calcium flux assay in KISS1R-HEK293 cells (AID 1920064; active = well fitted curve in the direction sought with a large enough effect in the repeat runs; an effect the other way counts as inactive or inconclusive). The procedure, abridged: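 HEK293 cells stably expressing human KISS1R were loaded with calcium dye for 1 h at 37 C, then given compound; fluorescence (Ex/Em 480/540) was read kinetically for 3 min. Fifteen concentrations, triplicate.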
(Calcium assays in cells follow changes in intracellular calcium, usually with a dye or a luminescent sensor.)

Experiment [4] in a line: G protein-coupled receptor (GPCR) small molecule agonists, calcium flux assay: HEK293 wild type cell line counter screen (AID 1920065). In outline:
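Wild-type HEK293 cells plated 18 h, loaded with calcium dye 1 h at 37 C, then compounds added in agonist mode (ATP as positive control). Kinetic fluorescence Ex/Em 480/540 recorded 3 min at 1 sec intervals; 15 concentrations, triplicate.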

Experiment [5] can be described thus: p53 small molecule agonists, cell-based qHTS assay with rat liver microsomes (AID 1963578). The procedure, abridged: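 Quantitative HTS of the Tox21 10K library: p53RE-bla cells, rat liver microsomes plus NADPH at 0.5 mg/mL final each, 16 h at 37 C, beta-lactamase fluorescence detection.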
A short description of experiment [6]: p53 small molecule agonists, cell-based qHTS assay with human liver microsomes: qHTS cell viability counter screen (AID 1963579). Also: nearly all actives have a fitted effect of over 45% in size. In outline:
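Viability of p53RE-bla cells is measured as CellTiter-Glo luminescence following a 16 h, 37 C incubation with compound, liver microsomes from human donors and NADPH.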

Experiment [7] in a line: p53 small molecule agonists, cell-based qHTS assay with rat liver microsomes: qHTS cell viability counter screen (AID 1963580). Also: nearly all actives have a fitted effect of over 45% in size. The procedure, abridged: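 In HCT-116 cells carrying a p53 response element-bla reporter, compounds were metabolically activated in situ by rat liver microsomes with NADPH over 16 h. Cell ATP content then served as the cytotoxicity measure.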
A short description of experiment [8]: p53 small molecule agonists, cell-based qHTS assay: qHTS cell viability counter screen (AID 1963581). Also: nearly all actives have a fitted effect of over 45% in size. In outline: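 p53RE-bla HCT-116 cells, compounds added 5 h after plating and incubated 16 h at 37 C. Cytotoxicity measured in the same wells as intracellular ATP by CellTiter-Glo luminescence after 30 min at room temperature.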
Experiment [9] can be described thus: p53 small molecule agonists, cell-based qHTS assay (AID 1963582; active = well fitted activation curve with a large enough effect in the signal ratio in the repeat runs, not every such curve was filed as active; the % refers to the signal ratio). In outline:
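p53RE-bla reporter cells, compounds added in DMSO after 5 h plating, incubated 16 h at 37 C. Beta-lactamase read via 2 h room-temperature LiveBLAzer B/G FRET substrate, fluorescence intensity.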

The target of experiment [10] is Muscarinic acetylcholine receptor M1 (Homo sapiens) (UniProt P11229). The experiment in a line: Cholinergic receptor muscarinic 1 (CHRM1) small molecule antagonists, cell-based qHTS assay (AID 1963588). Also: nearly all actives have a fitted effect of over 40% in size. Also: potency is read from the fitted curve at half-maximal effect. In outline: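 CHRM1-CHO calcium-flux assay, antagonist mode. Cells were seeded 18 h, dye-loaded 1 h at 37 C and given compound for 5 min at RT, then acetylcholine was added at 50nM. FDSS fluorescence was read 3 min; 15 concentrations, three runs.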

A short description of experiment [11]: cAMP Responsive Elements (CRE) small molecule agonists, cell-based qHTS assay (AID 1963590). The procedure, abridged: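 CRE-bla HEK 293T cells, 2,000/well in DMEM with 10% dialyzed FBS and 25 mM HEPES, pre-incubated 18 h at 37 C, then exposed to compound 3 h at 37 C. Beta-lactamase reporter read with LiveBLAzer B/G FRET substrate after 2 h at room temperature.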

For experiment [12], the target named is Beta-2 adrenergic receptor (Homo sapiens) (UniProt P07550). The experiment in a line: Adrenergic beta2 receptor (ADRB2) small molecule antagonists, cell-based qHTS assay (AID 1963592). Also: nearly all actives have a fitted effect of over 50% in size. Also: potency is read from the fitted curve at half-maximal effect. In outline:
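Cells (CHO, stable ADRB2 overexpression) incubated 18-20hr at 37C; compounds added from DMSO; agonist mix (1nM isoproterenol, 100uM IBMX, 25uM Ro-20-1724) added; 0.5hr RT; d2-cAMP and anti-cAMP-cryptate added; 1hr RT; 665/615 nm read.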

Experiment [13] deals with D(2) dopamine receptor (Homo sapiens) (UniProt P14416). The experiment in a line: Dopamine D2 receptor (DRD2) small molecule antagonists, cell-based qHTS assay (AID 1963595; active = well fitted inhibition curve with a large enough effect in the signal ratio in the repeat runs, with a control signal flat; the % refers to the signal ratio). The procedure, abridged:
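Readout: HTRF cAMP, cAMP-d2 competing with cellular cAMP for anti-cAMP cryptate, read after 1 h. Cells: DRD2-HEK293. Conditions: 0.1 mM Ro20-1724, 12 nM quinpirole, 200 nM NKH477, 30 min RT.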

For experiment [14], the target named is Gonadotropin-releasing hormone receptor (Homo sapiens) (UniProt P30968). In words: Human gonadotropin-releasing hormone receptor (GnRHR) small molecule agonists, calcium flux assay in GnRHR-HEK293 cells (AID 1920063). Also: nearly all actives have a fitted effect of over 35% in size. Also: potency is read from the fitted curve at half-maximal effect. In outline: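 HEK293 cells stably expressing human GnRHR were dye-loaded for 1 h at 37 C. Compound was added in agonist mode and fluorescence (Ex/Em 480/540) recorded kinetically for 3 min. Fifteen concentrations, triplicates.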

Experiment [15] concerns the target 5-hydroxytryptamine receptor 2A (Homo sapiens) (UniProt P28223). The experiment in a line: 5-hydroxytryptamine receptor 2A (HTR2A) small molecule antagonists, cell-based qHTS assay (AID 1963586). Also: nearly all actives have a fitted effect of over 45% in size. In outline:
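Antagonist-mode intracellular calcium assay: DOI (4 nM) added after 5 min compound pre-incubation at room temperature to dye-loaded HTR2A-CHO cells. Fluorescence followed for 3 min, sampled every second.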

Experiment [16] has the same target. The experiment in a line: 5-hydroxytryptamine receptor 2A (HTR2A) small molecule agonists, cell-based qHTS assay (AID 1963587). Also: nearly all actives have a fitted effect of over 30% in size. Also: potency is read from the fitted curve at half-maximal effect. In outline: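 HTR2A-CHO cells, plated 18 h at 37 C/5% CO2, dye-loaded 1 h at 37 C; compounds in DMSO added by pin tool (agonist mode). Intracellular calcium flux read as kinetic fluorescence on FDSS over 2 min at 1 s intervals.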
In experiment [17] the target is Muscarinic acetylcholine receptor M1 (Homo sapiens) (UniProt P11229). In words: Cholinergic receptor muscarinic 1 (CHRM1) small molecule agonists, cell-based qHTS assay (AID 1963589). Also: nearly all actives have a fitted effect of over 35% in size. The procedure, abridged: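 CHO cells stably expressing human CHRM1 were loaded with calcium dye for 1 h at 37 C, then compound was added in agonist mode. Intracellular calcium fluorescence was followed kinetically at 1 s intervals. Fifteen concentrations were tested in three independent runs.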

Experiment [18] is described as follows: cAMP Responsive Elements (CRE) small molecule antagonists, cell-based qHTS assay (AID 1963591; active = well fitted inhibition curve with a large enough effect in the signal ratio in the repeat runs, not every such curve was filed as active; the % refers to the signal ratio; also: potency is read from the fitted curve at half-maximal effect). The procedure, abridged: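 CRE-bla HEK293T cells plated 18 h, then given compound plus NKH477 at 0.25 uM final for 3 h at 37C. Beta-lactamase reporter read with LiveBLAzer B/G FRET substrate after 2 h at room temperature.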
The target in experiment [19] is Beta-2 adrenergic receptor (Homo sapiens) (UniProt P07550). In words: Adrenergic beta2 receptor (ADRB2) small molecule agonists, cell-based qHTS assay (AID 1963593).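 Also: CHO cells stably overexpressing human ADRB2.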 In outline:
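CHO cells stably over-expressing ADRB2 were plated overnight at 37C, then dosed with compounds plus a stimulation mix containing 100uM IBMX and 25uM Ro-20-1724 for 0.5hr at room temperature. cAMP was measured by HTRF competition, 1hr.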

Experiment [20] concerns the target D(2) dopamine receptor (Homo sapiens) (UniProt P14416). In words: Dopamine D2 receptor (DRD2) small molecule agonists, cell-based qHTS assay (AID 1963594). Also: nearly all actives have a fitted effect of over 35% in size. In outline: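 HEK293 cells stably expressing DRD2 were cultured 24 h at 37 C, then given Ro20-1724 (0.1 mM final) and compounds for 10 min at room temperature. NKH477 (200nM) was then added for 30 min. cAMP was read by HTRF.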

Records with an inconclusive call do not appear. Calls of active or inactive are those of the source. Unless noted, calls follow the shape of the full dose curve.

Sequence of Beta-2 adrenergic receptor (Homo sapiens) (P07550 whole entry, looked up): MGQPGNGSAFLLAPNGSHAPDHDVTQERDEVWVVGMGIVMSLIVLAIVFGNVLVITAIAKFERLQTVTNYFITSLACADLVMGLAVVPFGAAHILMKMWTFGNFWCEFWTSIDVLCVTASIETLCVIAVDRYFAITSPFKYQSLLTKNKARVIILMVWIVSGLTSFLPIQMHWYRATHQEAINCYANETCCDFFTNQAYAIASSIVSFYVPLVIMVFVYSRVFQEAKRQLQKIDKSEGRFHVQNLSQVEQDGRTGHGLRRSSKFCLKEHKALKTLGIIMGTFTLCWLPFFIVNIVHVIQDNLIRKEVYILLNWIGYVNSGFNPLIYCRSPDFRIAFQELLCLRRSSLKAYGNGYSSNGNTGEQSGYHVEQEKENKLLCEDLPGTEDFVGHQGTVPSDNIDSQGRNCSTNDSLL
Sequence of Muscarinic acetylcholine receptor M1 (Homo sapiens) (P11229 whole entry, looked up): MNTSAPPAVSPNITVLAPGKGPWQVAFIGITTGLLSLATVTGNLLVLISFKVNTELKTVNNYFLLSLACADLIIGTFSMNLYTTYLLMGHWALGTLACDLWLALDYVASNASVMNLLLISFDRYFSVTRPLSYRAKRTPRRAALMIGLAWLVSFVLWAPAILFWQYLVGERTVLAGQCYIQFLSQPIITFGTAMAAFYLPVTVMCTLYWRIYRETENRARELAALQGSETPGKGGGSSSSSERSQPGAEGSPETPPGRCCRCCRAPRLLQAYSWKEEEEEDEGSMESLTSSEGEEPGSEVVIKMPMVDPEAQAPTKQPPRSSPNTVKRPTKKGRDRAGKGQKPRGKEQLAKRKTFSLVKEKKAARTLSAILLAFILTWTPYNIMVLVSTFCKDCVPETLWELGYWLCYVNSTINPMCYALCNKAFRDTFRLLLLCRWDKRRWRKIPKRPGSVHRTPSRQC
Sequence of D(2) dopamine receptor (Homo sapiens) (P14416 whole entry, looked up): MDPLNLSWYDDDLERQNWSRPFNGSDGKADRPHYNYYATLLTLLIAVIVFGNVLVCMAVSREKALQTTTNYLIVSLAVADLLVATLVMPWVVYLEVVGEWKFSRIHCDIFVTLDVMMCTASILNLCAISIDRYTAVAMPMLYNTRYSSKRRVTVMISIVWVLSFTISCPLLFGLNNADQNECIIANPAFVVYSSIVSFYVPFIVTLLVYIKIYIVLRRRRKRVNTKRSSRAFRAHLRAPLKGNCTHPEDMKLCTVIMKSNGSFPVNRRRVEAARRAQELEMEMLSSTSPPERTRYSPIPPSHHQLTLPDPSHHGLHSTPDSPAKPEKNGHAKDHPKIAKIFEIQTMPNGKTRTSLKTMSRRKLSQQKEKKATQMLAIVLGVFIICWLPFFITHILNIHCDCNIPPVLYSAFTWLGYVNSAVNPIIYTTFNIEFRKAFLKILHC
Sequence of Gonadotropin-releasing hormone receptor (Homo sapiens) (P30968 whole entry, looked up): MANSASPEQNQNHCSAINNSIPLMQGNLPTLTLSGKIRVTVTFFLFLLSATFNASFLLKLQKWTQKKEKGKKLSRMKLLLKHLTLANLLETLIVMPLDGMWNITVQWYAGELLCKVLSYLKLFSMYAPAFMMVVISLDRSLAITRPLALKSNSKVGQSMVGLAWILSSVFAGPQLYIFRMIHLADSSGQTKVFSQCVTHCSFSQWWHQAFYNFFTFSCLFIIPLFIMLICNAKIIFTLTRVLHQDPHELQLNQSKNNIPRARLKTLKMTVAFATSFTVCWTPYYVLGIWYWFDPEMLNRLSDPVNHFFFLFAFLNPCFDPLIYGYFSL
Sequence of 5-hydroxytryptamine receptor 2A (Homo sapiens) (P28223 whole entry, looked up): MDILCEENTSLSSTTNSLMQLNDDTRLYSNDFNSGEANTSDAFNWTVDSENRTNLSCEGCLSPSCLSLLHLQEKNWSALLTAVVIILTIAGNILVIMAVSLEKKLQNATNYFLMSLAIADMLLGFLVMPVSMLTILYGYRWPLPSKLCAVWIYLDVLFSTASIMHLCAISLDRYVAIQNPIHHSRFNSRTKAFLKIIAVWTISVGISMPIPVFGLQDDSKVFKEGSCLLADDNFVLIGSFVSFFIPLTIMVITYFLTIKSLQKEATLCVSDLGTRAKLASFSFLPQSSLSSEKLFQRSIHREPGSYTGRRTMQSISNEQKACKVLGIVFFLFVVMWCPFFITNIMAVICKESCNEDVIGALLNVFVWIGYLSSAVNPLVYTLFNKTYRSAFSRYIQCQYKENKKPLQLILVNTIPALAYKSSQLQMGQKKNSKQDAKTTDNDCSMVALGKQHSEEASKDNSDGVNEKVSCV
Sequence of KiSS-1 receptor (Homo sapiens) (Q969F8 whole entry, looked up): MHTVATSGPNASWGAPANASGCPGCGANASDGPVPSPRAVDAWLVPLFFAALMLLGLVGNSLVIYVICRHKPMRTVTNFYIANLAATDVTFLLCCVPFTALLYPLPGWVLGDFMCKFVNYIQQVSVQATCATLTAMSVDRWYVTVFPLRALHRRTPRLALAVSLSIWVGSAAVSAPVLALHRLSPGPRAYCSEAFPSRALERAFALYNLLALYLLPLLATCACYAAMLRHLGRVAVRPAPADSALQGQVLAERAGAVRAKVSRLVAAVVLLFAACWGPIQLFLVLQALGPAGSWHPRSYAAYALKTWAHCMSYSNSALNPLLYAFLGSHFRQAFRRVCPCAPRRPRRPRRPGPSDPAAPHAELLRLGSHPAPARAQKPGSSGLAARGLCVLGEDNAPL

`c1coc(Cn2cccc2)c1`: the Potency result in [1], in experiment [2], in experiment [3], in [4], in [5] and in [6] was “inactive” each time. In addition, the Potency entry in [7], in experiment [8], in experiment [9], in experiment [10], in experiment [11] and in experiment [13] was “inactive” each time. The Potency in [12] was 30.6 µM (active).
With `Cc1ncc([C@@H](CCCCCCc2ccc3c(n2)NCCC3)CC(=O)O)cn1`, the Potency entry in experiment [1], in [2], in experiment [14], in experiment [4], in experiment [7] and in experiment [15] was “inactive” each time. Also, the Potency entry in experiment [16], in experiment [10], in [17], in [11], in experiment [12] and in experiment [19] was “inactive” throughout. In addition, in experiment [13], the Potency entry was “inactive”. In [18], the Potency is 0.545 µM (active).
Regarding `Cc1ccc(S(=O)(=O)C(I)I)cc1`, the Potency in [1] was 27.3 µM (active); in [2], 6.11 µM (active); in experiment [14], 38.9 µM (active); in [16], 54.9 µM (active); in experiment [10], 18.8 µM (active). Further, the Potency entry in experiment [5], in [8], in [15], in experiment [12] and in [20] was “inactive” in each case.
Take `C[C@]12CCC(=O)C=C1C=C[C@@H]1[C@@H]2CC[C@@]2(C)[C@H]1CC[C@@]21CCC(=O)O1`: the Potency result in [1], in experiment [2], in experiment [3], in [4], in [5] and in [6] was “inactive” in each case. Besides, the Potency result in experiment [7], in experiment [8], in experiment [9], in experiment [16], in [17] and in [12] was “inactive” in each case. In addition, the Potency result in [19] and in experiment [13] was “inactive” each time.
As for `C1CCC2(CCCCO2)OC1`, the Potency result in experiment [1], in [2], in [14], in [4], in [6] and in experiment [8] was “inactive” in each case. The Potency entry in experiment [15], in experiment [16], in experiment [10], in experiment [17], in experiment [11] and in [18] was “inactive” each time. In addition, the Potency entry in [12], in experiment [19], in [20] and in experiment [13] was “inactive” in each case.
With `CC(C)OC(=O)c1ccccc1C(=O)OC(C)C`, the Potency result in experiment [1], in [2], in experiment [14], in experiment [4], in experiment [6] and in [7] was “inactive” throughout. Further, the Potency result in experiment [8], in experiment [10], in experiment [17], in experiment [11], in [18] and in experiment [12] was “inactive” throughout. The Potency result in experiment [20] and in [13] was “inactive” in each case.
On to `O=CNc1ccccc1`, for which the Potency result in experiment [1], in [2], in experiment [14], in experiment [4], in experiment [6] and in [7] was “inactive” each time. Also, the Potency entry in experiment [8], in experiment [15], in experiment [16], in experiment [17], in experiment [11] and in [18] was “inactive” in each case. The Potency entry in [12], in experiment [20] and in experiment [13] was “inactive” in each case.
Take `CN(C)CC[C@@H](c1ccc(Br)cc1)c1ccccn1`: the Potency result in [1], in [2], in experiment [14], in experiment [4], in [6] and in experiment [16] was “inactive” in each case. Besides, the Potency result in experiment [17], in [11], in [18], in experiment [12], in experiment [19] and in experiment [20] was “inactive” in each case. For the same molecule, in experiment [13], the Potency result was “inactive”.

These data come from PubChem BioAssay (Tox21).
